High-throughput results: PubChem, University of Kansas High Throughput Screening Laboratory
mHTT-CaM PPI inh: disrupts binding of mutant huntingtin to calmodulin. P42858. AlphaScreen His-mHTT/GST-CaM binding, luminescence. inhibition, % at 15 µM. 190,000 tested, 3.6% active. AID 1671202;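 also: 0% = both proteins with DMSO and 100% = one protein alone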
Target sequence (P42858 whole entry, looked up, stated change not applied): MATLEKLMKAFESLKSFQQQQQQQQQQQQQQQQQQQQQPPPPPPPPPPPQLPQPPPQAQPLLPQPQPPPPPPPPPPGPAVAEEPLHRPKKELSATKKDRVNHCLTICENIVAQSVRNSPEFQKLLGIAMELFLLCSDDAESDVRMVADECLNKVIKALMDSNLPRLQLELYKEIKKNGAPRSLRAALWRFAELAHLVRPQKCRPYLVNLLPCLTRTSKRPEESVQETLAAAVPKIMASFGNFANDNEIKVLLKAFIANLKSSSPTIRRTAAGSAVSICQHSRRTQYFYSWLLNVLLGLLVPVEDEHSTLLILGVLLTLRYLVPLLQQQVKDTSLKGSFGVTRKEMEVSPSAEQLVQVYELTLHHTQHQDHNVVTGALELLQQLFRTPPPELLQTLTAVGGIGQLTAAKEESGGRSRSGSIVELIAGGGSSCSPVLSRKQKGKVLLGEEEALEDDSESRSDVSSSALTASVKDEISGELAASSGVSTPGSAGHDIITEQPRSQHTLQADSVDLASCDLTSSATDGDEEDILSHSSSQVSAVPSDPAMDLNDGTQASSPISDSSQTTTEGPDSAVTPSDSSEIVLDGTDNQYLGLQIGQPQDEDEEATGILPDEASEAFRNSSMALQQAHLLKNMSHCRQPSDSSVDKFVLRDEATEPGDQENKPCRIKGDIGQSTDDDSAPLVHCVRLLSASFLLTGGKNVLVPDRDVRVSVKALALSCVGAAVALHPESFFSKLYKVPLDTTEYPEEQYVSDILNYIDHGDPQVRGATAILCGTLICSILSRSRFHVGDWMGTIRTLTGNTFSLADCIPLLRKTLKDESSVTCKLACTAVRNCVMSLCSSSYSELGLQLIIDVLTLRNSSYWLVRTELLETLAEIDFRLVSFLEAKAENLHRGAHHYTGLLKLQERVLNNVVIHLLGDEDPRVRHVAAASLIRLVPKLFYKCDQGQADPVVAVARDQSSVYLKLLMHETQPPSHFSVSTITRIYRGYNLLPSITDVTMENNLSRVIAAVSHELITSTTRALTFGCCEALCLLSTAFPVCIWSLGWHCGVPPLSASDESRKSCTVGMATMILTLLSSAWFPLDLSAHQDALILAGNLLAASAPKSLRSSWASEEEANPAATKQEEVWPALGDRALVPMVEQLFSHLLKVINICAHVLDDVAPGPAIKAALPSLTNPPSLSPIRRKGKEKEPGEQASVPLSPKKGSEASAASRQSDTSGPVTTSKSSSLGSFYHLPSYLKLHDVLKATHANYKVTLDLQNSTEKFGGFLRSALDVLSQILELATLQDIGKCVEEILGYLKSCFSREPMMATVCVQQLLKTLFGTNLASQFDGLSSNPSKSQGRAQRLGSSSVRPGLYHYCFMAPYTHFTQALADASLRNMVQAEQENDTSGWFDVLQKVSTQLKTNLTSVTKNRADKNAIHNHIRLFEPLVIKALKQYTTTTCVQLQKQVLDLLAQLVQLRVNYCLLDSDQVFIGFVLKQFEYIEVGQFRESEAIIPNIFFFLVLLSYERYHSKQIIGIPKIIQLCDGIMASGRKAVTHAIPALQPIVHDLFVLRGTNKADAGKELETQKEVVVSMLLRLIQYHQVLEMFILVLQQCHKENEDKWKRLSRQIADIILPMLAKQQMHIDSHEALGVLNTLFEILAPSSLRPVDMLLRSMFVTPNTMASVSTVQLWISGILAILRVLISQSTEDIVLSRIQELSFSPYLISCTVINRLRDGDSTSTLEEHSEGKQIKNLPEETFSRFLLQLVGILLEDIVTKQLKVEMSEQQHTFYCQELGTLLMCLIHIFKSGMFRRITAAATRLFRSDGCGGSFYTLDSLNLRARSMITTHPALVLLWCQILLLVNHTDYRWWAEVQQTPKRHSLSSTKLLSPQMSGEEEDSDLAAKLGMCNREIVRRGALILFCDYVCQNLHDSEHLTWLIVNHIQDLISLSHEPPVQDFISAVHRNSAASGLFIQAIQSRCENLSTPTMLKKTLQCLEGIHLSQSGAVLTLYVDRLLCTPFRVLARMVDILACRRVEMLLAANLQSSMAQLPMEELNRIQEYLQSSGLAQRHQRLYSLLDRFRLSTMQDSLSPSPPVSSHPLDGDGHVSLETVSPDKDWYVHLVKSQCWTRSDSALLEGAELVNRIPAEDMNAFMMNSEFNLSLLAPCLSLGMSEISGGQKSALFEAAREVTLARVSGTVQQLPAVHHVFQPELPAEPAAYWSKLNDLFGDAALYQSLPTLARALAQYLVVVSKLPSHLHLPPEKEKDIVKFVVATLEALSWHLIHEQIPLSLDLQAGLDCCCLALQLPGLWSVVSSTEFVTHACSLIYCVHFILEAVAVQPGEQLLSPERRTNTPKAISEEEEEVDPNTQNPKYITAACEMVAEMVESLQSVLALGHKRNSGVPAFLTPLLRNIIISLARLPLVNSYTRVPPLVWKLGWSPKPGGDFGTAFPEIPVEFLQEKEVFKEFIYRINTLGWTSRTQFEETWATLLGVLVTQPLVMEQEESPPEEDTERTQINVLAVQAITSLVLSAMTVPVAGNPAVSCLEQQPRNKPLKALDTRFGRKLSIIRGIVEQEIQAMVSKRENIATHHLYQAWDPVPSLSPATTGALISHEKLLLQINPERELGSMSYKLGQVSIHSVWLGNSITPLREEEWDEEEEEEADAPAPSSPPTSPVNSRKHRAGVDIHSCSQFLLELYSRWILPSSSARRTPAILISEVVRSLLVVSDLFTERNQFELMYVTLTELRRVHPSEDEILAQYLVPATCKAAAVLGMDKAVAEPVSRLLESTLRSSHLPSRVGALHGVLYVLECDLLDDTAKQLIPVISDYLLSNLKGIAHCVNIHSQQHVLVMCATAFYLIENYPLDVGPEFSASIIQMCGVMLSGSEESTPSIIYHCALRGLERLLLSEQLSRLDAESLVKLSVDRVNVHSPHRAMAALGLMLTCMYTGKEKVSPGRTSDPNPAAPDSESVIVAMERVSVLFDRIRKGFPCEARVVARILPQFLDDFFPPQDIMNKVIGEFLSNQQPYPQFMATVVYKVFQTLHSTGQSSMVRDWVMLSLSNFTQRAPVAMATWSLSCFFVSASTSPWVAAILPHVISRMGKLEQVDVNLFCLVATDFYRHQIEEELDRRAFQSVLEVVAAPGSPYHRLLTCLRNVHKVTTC
Pf apPOL block: Pf-apPOL DNA polymerase inhibition. 210,000 tested, 0.25% active. Recombinant Pf-apPOL, molecular beacon fluorescence, 1.5 h. AID 1794808. inhibition, % at 10 µM
* = called active by the depositor; nt = no result shown. The list is not random: actives were taken first. Their share in the collection is about 3.5%. Rule as the data show it: active = inhibition above about 50%; inactive = the rest.

SMILES	mHTT-CaM PPI inh	Pf apPOL block
COc1ccc(CN2COc3ccc4c(c3C2)OC(=Cc2cccnc2)C4=O)cc1	-1.7	-7.5
Cc1nn(-c2ccc(F)cc2)c2nc(N3CCCN(C(=O)c4cccnc4)CC3)sc12	19.2	11.0
CC(C(=O)N1CCCCCC1)N(c1ccc(Oc2ccccc2)cc1)S(C)(=O)=O (stereo unspecified)	-1.1	1.0
O=C(CCC1CCCCC1)NCc1ccc2[nH]c3c(c2c1)CCCC3	98.4*	-6.8
COc1ccc(C)cc1NC(=O)N1CC=C(c2cn(C(C)C)c3ncccc23)CC1	53.1*	-4.2
Cc1cc(C)c2nc(C)cc(Nc3ccc(C(=O)O)cc3)c2c1	3.3	-14.0
COc1ccc(C(=O)CC2(O)C(=O)N(Cc3ccc(Cl)cc3)c3ccccc32)cc1[N+](=O)[O-] (stereo unspecified)	100.3*	-7.8
Cc1nc2ccc(C(=O)NCc3ccc(F)cc3)cc2nc1C	5.0	-3.4
Cc1ccc(N2NC(=O)/C(=C\c3ccc(N4CCOCC4)cc3)C2=O)cc1Cl	-1.0	1.0
CC12c3ccccc3C(c3ccccc31)C1C(=O)N(c3ccccn3)C(=O)C12 (stereo unspecified)	14.0	-4.7
COCC(=O)N1CCCC2(C1)Nc1ccccc1NC2=NC(C)(C)C (stereo unspecified)	64.0*	0.3
NC(=S)NN=Cc1ccc([N+](=O)[O-])s1	nt	0.5
Cc1cc(C)c2c(=O)[nH]c(SCC(=O)c3ccc(O)c(O)c3)nc2n1	5.5	-4.0
COc1ccc(CNc2ccccc2)cc1C	8.0	-1.8
COc1cc(/C=C2\C(=O)Nc3ccc(Br)cc32)cc(OC)c1O	100.0*	-88.9
COc1ccc(Cl)cc1NC(=O)C(=O)NCc1cccnc1	3.0	-8.2
CCCC(C)c1c(O)nc(SC)n(CC)c1=O (stereo unspecified)	-3.5	-3.7
CCn1cc(CN2CCCC2c2cc(C(C)C)on2)c2cc(OC)ccc21 (stereo unspecified)	42.8	-5.9
Cc1cc(OC(=O)C=Cc2ccc3c(c2)OCO3)c([N+](=O)[O-])c(=O)[nH]1	76.9*	7.8
CCOc1ccccc1NC(=O)c1c(NCc2cccc(OC)c2OC)sc2c1CCC2	32.0	-16.9
Clc1ccc2c(c1)SS(Cl)=N2 (stereo unspecified)	55.2*	nt
O=S(=O)(c1cccn2cnnc12)N(Cc1ccc(F)cc1)c1ccc(F)cc1	31.7	24.9
Cc1cc(C(=O)Nc2ccc(Cl)cc2F)nc2ccnn12	-4.1	6.9
O=C(c1cccnc1)N1N=C(c2cccc(Br)c2)CC1(O)C(F)(F)F (stereo unspecified)	10.0	-4.5
C#CCn1c(CN2CCOCC2)nc2ccccc21	9.2	-4.5
SMILES	mHTT-CaM PPI inh	Pf apPOL block
CC(=O)Nc1ccc2oc(-c3cc(F)c(F)cc3Cl)nc2c1	5.1	4.2
O=C(CNC(=O)c1ccc(Cl)cc1)c1ccc(Cl)cc1	nt	-9.8
COc1ccc(CNC(=O)c2nc(-c3ccc(C)cc3)n3c2CCCCC3)cc1	54.2*	-2.1
Cc1ccc(-c2cncc(C(=O)Nc3ccc4c(c3)OCCO4)c2)cc1	54.1*	-3.4
COc1ccc2c(c1)C(C)=CC(C)(C)N2C(=O)C(C)N1C(=O)c2ccccc2C1=O (stereo unspecified)	10.0	-4.5
O=C(Nc1ccc(NC(=O)c2ccccc2[N+](=O)[O-])cc1)c1ccccc1O	nt	-8.6
O=S(=O)(c1cccn2cnnc12)N(Cc1cccc(F)c1)c1ccc(F)cc1	50.7*	41.9
COc1ccccc1OCC(=O)Nc1cccc(-c2nc3ccccc3c(=O)o2)c1	17.0	-6.3
O=C(NC1CC2CC1N(S(=O)(=O)c1cc(F)cc(F)c1)C2)c1cccnc1 (stereo unspecified)	10.9	-0.4
COc1ccccc1-n1nnc(C(=O)NCc2nc3ccccc3n2C)c1-c1ccccn1	-4.6	-10.5
O=C(c1cccn2c(=O)c3cc(Cl)ccc3nc12)N1CCc2ccccc2C1	62.0*	-2.9
O=C(CSc1ccc(F)cc1)NCC1(c2cccs2)CCOCC1	-10.6	2.2
O=C(c1cccs1)N1CCCC(OCc2ccc(C(F)(F)F)cc2)C1 (stereo unspecified)	50.6*	-1.7
O=C1CC(c2cccc([N+](=O)[O-])c2)CC2=C1C(c1ccc(Cl)cc1)Nc1ccccc1N2 (stereo unspecified)	58.0*	12.4
CCOc1cc(C=C2C(=O)c3ccccc3C2=O)cc(Br)c1O	66.0*	-4.4
c1cncc(-c2nc(N3CCCC3)c3ccccc3n2)c1	0.4	-3.6
CSc1ccccc1C(=O)NCCS(=O)(=O)N1CCN(c2ncccn2)CC1	-5.9	0.8
Cc1ccccc1N1C(=O)c2c(C)nc3ccccc3c2C1=O	18.0	-1.5
COc1cccc(CN2CCc3nc(Nc4ccc5c(c4)OCO5)ncc3C2)c1	83.7*	2.9
Cc1ccc(NC(=O)C2CCC(CNS(C)(=O)=O)CC2)cc1Cl (stereo unspecified)	-4.2	-3.7
CC(Oc1ccc(OC(F)(F)F)cc1)C(=O)O (stereo unspecified)	nt	2.0
Nc1cccc2ccc(-c3cnc4ccccc4c3)nc12	57.0*	-1.0
